Test results as given in publication PMC7862700, “An all-to-all approach to the identification of sequence-specific readers for epigenetic DNA modifications on cytosine”.

Columns and labels:
Experiment in all cases: DAPPL (digital affinity profiling via proximity ligation, sequencing); 10 mM Tris-HCl pH 7.5, 50 mM NaCl, 1 mM DTT, 4% glycerol, room temperature, 30 min; GST-TFs on glutathione beads, 16-mer random dsDNA library, 0.1% formaldehyde crosslink after washing; high values mean tight binding
FLI1 = molecular target: T1, FLI1 (Homo sapiens, UniProt Q01543 1-452); settings: protein: recombinant; tags: N-terminal GST; dsDNA, one strand shown
T1 sequence: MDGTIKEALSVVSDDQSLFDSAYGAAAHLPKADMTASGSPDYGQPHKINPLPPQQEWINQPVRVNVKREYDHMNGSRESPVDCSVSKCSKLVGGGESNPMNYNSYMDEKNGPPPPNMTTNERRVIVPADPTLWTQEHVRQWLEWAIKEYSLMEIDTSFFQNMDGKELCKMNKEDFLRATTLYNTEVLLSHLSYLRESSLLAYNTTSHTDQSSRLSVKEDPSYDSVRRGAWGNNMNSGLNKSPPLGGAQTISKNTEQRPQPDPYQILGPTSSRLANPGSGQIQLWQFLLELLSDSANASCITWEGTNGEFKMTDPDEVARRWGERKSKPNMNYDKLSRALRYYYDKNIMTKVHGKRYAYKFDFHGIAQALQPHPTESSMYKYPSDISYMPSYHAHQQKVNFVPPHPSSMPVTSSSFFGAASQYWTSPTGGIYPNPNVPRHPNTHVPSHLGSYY
How it was run: (§1)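 Pools of DNA-barcoded human transcription factors, expressed in yeast as GST fusions on glutathione beads and combined with a tag-only sample, were incubated with 200 nmole of a 16-mer random double-stranded DNA library. Incubation took 30 min at room temperature in Tris/NaCl/DTT/glycerol buffer and was followed by washing, 0.1% formaldehyde crosslinking, proximity ligation (BsaI/T4 ligase, 1 h, 37 °C), PCR amplification and sequencing on an Illumina NextSeq500. Binding signal is the ratio of a hexamer's read frequency for a factor to its frequency for the tag-only sample.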

ELK1 = molecular target: T2, ELK1 (Homo sapiens, UniProt P19419 1-428); settings: protein: recombinant; tags: N-terminal GST; dsDNA, one strand shown
T2 sequence: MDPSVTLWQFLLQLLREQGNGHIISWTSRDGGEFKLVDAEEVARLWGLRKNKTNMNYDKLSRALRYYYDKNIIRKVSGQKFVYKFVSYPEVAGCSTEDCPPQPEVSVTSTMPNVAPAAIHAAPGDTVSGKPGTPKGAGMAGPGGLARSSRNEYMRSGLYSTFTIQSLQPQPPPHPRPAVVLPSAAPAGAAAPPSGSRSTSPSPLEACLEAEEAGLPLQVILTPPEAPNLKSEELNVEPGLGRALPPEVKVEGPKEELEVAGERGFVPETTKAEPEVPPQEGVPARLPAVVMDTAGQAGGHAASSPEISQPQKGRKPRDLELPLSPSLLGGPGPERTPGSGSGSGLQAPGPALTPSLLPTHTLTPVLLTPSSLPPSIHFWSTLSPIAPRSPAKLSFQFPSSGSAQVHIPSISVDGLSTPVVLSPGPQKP
How it was run: as §1

GABPA = molecular target: T3, GABPA (Homo sapiens, UniProt Q06546 1-454); settings: protein: recombinant; tags: N-terminal GST; dsDNA, one strand shown
T3 sequence: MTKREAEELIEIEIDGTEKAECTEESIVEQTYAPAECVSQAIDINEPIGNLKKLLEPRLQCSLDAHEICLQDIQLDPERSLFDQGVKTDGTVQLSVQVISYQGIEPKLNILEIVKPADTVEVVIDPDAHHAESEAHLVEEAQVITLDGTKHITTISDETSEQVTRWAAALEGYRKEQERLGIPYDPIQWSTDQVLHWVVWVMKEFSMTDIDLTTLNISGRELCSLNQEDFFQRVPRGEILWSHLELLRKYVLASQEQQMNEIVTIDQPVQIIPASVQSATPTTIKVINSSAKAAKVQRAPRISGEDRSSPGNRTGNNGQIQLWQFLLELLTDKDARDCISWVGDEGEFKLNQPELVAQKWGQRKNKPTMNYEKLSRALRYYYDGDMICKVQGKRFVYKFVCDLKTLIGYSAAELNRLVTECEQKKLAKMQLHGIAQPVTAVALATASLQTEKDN
How it was run: as §1

ERG = molecular target: T4, ERG (Homo sapiens, UniProt P11308 1-479); settings: protein: recombinant; tags: N-terminal GST; dsDNA, one strand shown
T4 sequence: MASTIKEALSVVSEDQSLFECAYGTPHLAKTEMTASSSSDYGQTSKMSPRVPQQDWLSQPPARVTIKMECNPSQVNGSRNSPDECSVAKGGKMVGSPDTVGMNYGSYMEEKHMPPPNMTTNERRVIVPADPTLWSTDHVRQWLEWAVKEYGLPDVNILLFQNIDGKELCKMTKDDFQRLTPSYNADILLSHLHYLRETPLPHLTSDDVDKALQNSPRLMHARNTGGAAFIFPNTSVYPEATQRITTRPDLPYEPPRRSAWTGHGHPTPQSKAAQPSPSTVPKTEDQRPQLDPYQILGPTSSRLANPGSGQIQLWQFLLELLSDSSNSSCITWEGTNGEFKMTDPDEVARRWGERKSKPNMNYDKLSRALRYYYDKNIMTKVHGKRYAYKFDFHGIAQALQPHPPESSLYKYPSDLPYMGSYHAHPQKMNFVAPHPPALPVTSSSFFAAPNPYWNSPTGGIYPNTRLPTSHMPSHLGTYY
How it was run: as §1

ELF1 = ELF1 (Homo sapiens, UniProt P32519 1-619); settings: protein: recombinant; tags: N-terminal GST; dsDNA, one strand shown
Sequence of ELF1 (P32519 whole entry): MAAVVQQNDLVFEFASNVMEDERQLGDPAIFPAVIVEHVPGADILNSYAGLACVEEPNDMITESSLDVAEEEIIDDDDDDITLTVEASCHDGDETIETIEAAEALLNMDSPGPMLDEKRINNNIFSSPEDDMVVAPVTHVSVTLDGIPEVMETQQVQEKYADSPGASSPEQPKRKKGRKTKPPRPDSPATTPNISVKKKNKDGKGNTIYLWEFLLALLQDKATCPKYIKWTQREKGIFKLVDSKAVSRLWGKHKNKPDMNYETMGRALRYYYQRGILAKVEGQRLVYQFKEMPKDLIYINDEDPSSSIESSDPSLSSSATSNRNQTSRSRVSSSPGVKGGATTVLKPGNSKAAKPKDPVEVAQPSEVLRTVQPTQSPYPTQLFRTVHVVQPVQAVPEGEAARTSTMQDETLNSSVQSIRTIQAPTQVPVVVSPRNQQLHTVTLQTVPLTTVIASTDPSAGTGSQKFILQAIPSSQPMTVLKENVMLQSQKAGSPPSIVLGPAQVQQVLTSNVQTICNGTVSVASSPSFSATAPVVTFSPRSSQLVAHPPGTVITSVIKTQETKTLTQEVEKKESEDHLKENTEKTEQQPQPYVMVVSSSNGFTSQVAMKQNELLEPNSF
How it was run: as §1

EHF = molecular target: T5, EHF (Homo sapiens, UniProt Q9NZC4 1-300); settings: protein: recombinant; tags: N-terminal GST; dsDNA, one strand shown
T5 sequence: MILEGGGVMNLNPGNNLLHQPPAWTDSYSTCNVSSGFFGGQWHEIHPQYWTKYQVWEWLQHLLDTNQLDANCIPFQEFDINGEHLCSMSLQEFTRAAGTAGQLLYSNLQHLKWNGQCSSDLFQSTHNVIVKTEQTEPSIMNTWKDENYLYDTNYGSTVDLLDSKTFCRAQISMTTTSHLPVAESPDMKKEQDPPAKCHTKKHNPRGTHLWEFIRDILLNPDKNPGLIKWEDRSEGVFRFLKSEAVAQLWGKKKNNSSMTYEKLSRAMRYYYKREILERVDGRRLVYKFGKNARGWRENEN
How it was run: as §1

SPI1 = SPI1 (Homo sapiens, UniProt P17947 1-270); settings: protein: recombinant; tags: N-terminal GST; dsDNA, one strand shown
How it was run: as §1

SPIB = SPIB (Homo sapiens, UniProt Q01892 1-262); settings: protein: recombinant; tags: N-terminal GST; dsDNA, one strand shown
Sequence of SPIB (Q01892 whole entry): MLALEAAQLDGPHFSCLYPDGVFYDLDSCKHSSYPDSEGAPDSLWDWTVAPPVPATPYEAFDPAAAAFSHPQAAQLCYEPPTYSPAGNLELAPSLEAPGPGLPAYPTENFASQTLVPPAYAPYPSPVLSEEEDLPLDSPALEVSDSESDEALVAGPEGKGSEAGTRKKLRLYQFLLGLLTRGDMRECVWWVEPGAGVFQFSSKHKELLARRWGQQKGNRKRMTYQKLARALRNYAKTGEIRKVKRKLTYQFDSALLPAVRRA
How it was run: as §1

ELK3 = molecular target: T6, ELK3 (Homo sapiens, UniProt P41970 1-407); settings: protein: recombinant; tags: N-terminal GST; dsDNA, one strand shown
T6 sequence: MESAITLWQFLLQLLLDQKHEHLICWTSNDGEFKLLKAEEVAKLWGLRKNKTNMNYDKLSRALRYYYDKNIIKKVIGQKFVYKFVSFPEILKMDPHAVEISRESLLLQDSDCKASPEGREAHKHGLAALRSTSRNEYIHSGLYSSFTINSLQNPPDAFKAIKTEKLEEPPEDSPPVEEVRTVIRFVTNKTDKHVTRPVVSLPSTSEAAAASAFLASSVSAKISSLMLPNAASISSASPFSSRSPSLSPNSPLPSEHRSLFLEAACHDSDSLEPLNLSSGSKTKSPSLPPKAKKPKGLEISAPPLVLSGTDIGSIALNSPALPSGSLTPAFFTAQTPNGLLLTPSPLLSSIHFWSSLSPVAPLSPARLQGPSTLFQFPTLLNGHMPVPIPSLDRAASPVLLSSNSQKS
How it was run: as §1

FEV = molecular target: T7, FEV (Homo sapiens, UniProt Q99581 1-238); settings: protein: recombinant; tags: N-terminal GST; dsDNA, one strand shown
T7 sequence: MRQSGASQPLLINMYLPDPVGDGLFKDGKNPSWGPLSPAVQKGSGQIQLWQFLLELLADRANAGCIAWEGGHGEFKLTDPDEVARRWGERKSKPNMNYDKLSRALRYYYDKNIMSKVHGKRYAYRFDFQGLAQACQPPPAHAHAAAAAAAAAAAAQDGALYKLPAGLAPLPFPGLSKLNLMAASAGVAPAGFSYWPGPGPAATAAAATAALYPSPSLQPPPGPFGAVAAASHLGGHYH
How it was run: as §1

ETV5 = ETV5 (Homo sapiens, UniProt P41161 1-510); settings: protein: recombinant; tags: N-terminal GST; dsDNA, one strand shown
Sequence of ETV5 (P41161 whole entry): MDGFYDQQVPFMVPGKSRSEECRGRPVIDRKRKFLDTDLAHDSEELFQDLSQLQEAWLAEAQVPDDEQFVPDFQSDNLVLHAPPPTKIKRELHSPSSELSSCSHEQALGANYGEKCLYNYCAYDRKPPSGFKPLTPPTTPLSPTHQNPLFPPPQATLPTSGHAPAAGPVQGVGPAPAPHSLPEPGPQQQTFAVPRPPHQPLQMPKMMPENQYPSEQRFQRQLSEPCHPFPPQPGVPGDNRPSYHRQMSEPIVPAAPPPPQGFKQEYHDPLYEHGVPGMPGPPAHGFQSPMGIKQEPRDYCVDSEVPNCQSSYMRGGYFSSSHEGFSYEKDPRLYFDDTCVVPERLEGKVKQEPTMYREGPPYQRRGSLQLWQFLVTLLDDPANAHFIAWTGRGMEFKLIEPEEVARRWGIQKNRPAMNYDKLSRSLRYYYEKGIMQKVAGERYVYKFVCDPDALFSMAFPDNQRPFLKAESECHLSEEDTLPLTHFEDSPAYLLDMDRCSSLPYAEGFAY
How it was run: as §1

HSF1 = HSF1 (Homo sapiens, UniProt Q00613 1-529); settings: protein: recombinant; tags: N-terminal GST; chain copies: 3; dsDNA, one strand shown
Sequence of HSF1 (Q00613 whole entry): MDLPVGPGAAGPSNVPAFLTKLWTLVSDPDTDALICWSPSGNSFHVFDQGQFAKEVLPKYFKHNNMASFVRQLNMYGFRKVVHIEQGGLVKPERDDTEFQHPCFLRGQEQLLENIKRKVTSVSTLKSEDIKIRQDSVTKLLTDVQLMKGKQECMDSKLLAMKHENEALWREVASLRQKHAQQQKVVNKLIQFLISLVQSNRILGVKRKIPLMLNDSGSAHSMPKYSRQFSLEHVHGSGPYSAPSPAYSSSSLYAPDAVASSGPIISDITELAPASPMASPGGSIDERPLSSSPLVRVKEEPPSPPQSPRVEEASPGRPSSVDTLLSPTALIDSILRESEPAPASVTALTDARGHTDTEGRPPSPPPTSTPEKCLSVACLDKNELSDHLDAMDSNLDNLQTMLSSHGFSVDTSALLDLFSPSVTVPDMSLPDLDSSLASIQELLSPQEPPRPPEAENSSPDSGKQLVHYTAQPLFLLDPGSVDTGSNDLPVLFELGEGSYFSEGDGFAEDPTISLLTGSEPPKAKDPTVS
How it was run: as §1

SPIC = molecular target: T8, SPIC (Homo sapiens, UniProt Q8N5J4 1-248); settings: protein: recombinant; tags: N-terminal GST; dsDNA, one strand shown
T8 sequence: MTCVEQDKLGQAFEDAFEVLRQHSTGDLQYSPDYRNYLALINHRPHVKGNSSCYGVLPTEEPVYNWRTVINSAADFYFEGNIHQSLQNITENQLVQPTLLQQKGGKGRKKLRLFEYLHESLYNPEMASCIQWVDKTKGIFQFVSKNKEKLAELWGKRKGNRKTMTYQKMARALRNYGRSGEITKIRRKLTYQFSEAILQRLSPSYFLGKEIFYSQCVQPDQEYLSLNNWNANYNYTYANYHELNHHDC
How it was run: as §1

ELF4 = ELF4 (Homo sapiens, UniProt Q99607 1-663); settings: protein: recombinant; tags: N-terminal GST; dsDNA, one strand shown
Sequence of ELF4 (Q99607 whole entry): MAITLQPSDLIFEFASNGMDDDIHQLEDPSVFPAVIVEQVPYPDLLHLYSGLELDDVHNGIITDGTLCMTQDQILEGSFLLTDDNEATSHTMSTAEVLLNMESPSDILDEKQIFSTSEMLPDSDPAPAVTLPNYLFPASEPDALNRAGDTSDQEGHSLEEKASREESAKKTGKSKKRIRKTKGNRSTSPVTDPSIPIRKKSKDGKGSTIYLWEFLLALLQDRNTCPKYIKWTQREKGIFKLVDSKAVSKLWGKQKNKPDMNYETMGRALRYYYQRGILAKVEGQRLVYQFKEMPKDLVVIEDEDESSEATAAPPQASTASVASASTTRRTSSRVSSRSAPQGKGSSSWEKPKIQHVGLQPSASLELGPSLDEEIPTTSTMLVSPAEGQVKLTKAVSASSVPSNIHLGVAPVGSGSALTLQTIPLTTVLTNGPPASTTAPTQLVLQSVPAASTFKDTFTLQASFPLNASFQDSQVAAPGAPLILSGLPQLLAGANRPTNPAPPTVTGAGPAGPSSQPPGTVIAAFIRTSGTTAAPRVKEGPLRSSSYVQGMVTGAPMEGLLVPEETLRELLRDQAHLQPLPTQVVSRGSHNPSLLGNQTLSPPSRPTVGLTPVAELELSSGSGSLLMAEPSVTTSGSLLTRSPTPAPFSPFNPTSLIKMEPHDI
How it was run: as §1

ELK4 = molecular target: T9, ELK4 (Homo sapiens, UniProt P28324-2 1-405); settings: protein: recombinant; tags: N-terminal GST; dsDNA, one strand shown
T9 sequence: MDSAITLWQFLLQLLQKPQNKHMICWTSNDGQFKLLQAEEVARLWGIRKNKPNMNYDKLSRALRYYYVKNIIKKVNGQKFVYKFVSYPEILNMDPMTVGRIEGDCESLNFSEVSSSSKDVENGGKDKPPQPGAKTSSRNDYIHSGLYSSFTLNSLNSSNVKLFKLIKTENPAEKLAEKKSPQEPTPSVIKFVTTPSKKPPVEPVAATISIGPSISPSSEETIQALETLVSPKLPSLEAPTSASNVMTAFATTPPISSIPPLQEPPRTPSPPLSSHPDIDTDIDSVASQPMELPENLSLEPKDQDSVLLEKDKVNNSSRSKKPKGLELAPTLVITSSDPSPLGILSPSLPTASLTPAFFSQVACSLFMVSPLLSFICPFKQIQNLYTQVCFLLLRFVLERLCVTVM
How it was run: as §1

ETV2 = molecular target: T10, ETV2 (Homo sapiens, UniProt O00321 1-342); settings: protein: recombinant; tags: N-terminal GST; dsDNA, one strand shown
T10 sequence: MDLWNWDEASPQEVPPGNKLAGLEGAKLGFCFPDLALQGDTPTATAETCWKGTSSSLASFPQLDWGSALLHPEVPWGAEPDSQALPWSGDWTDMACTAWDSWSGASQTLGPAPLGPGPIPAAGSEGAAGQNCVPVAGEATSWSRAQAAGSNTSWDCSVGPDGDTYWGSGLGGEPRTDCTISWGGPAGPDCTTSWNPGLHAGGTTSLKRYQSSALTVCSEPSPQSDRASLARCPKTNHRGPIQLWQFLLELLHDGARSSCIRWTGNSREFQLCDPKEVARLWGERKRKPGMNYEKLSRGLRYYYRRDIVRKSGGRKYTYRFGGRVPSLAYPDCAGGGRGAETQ
How it was run: as §1

ELF3 = molecular target: T11, ELF3 (Homo sapiens, UniProt P78545 1-371); settings: protein: recombinant; tags: N-terminal GST; dsDNA, one strand shown
T11 sequence: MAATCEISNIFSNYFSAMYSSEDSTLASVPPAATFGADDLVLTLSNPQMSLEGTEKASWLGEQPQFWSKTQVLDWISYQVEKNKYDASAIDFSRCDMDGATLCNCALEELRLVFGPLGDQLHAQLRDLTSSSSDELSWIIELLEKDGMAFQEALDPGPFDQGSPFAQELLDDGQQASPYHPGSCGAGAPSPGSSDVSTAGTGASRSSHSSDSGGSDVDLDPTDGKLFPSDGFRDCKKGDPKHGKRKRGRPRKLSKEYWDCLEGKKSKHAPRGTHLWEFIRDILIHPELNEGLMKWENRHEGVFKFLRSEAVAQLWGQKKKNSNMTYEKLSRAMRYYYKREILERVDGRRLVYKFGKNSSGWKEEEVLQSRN
How it was run: as §1

CRX = CRX (Homo sapiens, UniProt O43186 1-299); settings: protein: recombinant; tags: N-terminal GST; dsDNA, one strand shown
Sequence of CRX (O43186 whole entry): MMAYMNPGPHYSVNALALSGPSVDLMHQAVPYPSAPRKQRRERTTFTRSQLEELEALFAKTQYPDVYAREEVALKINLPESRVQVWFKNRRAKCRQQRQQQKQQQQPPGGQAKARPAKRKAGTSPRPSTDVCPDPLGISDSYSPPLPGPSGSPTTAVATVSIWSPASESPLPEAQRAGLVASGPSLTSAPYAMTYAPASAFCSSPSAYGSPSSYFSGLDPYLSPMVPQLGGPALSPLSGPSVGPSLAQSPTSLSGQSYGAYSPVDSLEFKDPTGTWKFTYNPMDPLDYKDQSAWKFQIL
How it was run: as §1

ETV1 = ETV1 (Homo sapiens, UniProt P50549 1-477); settings: protein: recombinant; tags: N-terminal GST; dsDNA, one strand shown
Sequence of ETV1 (P50549 whole entry): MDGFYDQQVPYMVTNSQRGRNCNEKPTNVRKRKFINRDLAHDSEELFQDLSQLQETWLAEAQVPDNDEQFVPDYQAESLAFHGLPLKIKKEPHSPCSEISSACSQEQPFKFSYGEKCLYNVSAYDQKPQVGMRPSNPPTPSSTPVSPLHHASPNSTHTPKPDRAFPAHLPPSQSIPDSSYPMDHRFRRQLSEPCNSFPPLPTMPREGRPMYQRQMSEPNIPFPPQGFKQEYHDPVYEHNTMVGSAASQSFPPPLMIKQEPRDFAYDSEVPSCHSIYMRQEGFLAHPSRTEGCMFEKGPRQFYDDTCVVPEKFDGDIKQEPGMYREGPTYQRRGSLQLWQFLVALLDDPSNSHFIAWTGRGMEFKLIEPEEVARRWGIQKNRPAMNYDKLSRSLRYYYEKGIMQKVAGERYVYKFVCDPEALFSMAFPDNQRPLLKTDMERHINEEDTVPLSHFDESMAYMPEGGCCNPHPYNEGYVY
How it was run: as §1

## ATGAAC
FLI1
  binding signal: 1.31 fold enrichment (6-mer frequency, TF over GST control)
ELK1
  binding signal: 1.28 fold enrichment (6-mer frequency, TF over GST control)
GABPA
  binding signal: 1.27 fold enrichment (6-mer frequency, TF over GST control)
ERG
  binding signal: 1.19 fold enrichment (6-mer frequency, TF over GST control)
ELF1
  binding signal: 1.27 fold enrichment (6-mer frequency, TF over GST control)
EHF
  binding signal: 1.32 fold enrichment (6-mer frequency, TF over GST control)
SPI1
  binding signal: 1.21 fold enrichment (6-mer frequency, TF over GST control)
SPIB
  binding signal: 1.27 fold enrichment (6-mer frequency, TF over GST control)
ELK3
  binding signal: 1.44 fold enrichment (6-mer frequency, TF over GST control)
FEV
  binding signal: 1.26 fold enrichment (6-mer frequency, TF over GST control)
ETV5
  binding signal: 1.29 fold enrichment (6-mer frequency, TF over GST control)
HSF1
  binding signal: 1.21 fold enrichment (6-mer frequency, TF over GST control)
SPIC
  binding signal: 1.39 fold enrichment (6-mer frequency, TF over GST control)
ELF4
  binding signal: 1.36 fold enrichment (6-mer frequency, TF over GST control)
ELK4
  binding signal: 1.31 fold enrichment (6-mer frequency, TF over GST control)
ETV2
  binding signal: 1.11 fold enrichment (6-mer frequency, TF over GST control)
ELF3
  binding signal: 1.38 fold enrichment (6-mer frequency, TF over GST control)
CRX
  binding signal: 1.13 fold enrichment (6-mer frequency, TF over GST control)
ETV1
  binding signal: 1.38 fold enrichment (6-mer frequency, TF over GST control)
